Experimental data as given in PubChem BioAssay (NCI).
Compounds without any hit were thinned out: in the full panel of roughly 83,000, 20% have a hit.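 A percent growth of 40 corresponds to 60% growth inhibition; 0 means no net growth; -100 means all cells died. Active threshold: below 10.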 Unmarked numbers belong to inactive results. Calls of active or inactive are those of the source.

Key:
Assay in all cases: NCI-60 one-dose screen, 48 h (100 = growth as untreated, 0 = no growth, -100 = all killed)
HCT-15 colon = conditions: 10 µM
HT29 colon = conditions: 10 µM
SNB-75 CNS = conditions: 10 µM
SNB-19 CNS = conditions: 10 µM
U251 CNS = conditions: 10 µM
PC-3 prostate = conditions: 10 µM
SK-MEL-5 melanoma = conditions: 10 µM
UACC-62 melanoma = conditions: 10 µM unless noted
LOX IMVI melanoma = conditions: 10 µM
SK-MEL-28 melanoma = conditions: 10 µM

SMILES	growth (HCT-15 colon)	growth (HT29 colon)	growth (SNB-75 CNS)	growth (SNB-19 CNS)	growth (U251 CNS)	growth (PC-3 prostate)	growth (SK-MEL-5 melanoma)	growth (UACC-62 melanoma)	growth (LOX IMVI melanoma)	growth (SK-MEL-28 melanoma)
O=C(CCNNC(=O)c1ccncc1)NCc1ccccc1	81.8%	105%	89.4%	98.1%	85.4%	87.4%	89%	88%	86.8%	103%
COC(=O)c1ccccc1N(C)C	103%	94.8%	93.3%	98.8%	112%	100%	101%	105%	94.5%	103%
O=C1Cc2cc(O)ccc2O1	117%	104%	86%	107%	103%	107%	101%	101%	83.1%	108%
COC(=O)c1ccccc1Br	99.6%	110%	80.5%	96.4%	106%	80%	107%	94.4%	98.4%	159%
O=C1C=C(O)C(=O)C=C1O	107%	105%	95.1%	104%	104%	101%	114%	102%	98.9%	114%
Cc1ccc(Cl)cc1N1C(=O)CC(Sc2ccccc2N)C1=O (stereo not given)	93.4%	109%	65.5%	102%	102%	89.5%	110%	95.8%	94.7%	92.5%
CCCCN(CCCC)CCCO	100%	126%	86.7%	112%	116%	180%	104%	106%	101%	110%
NC(C(=O)O)C(O)c1ccco1 (stereo not given)	99.1%	120%	106%	114%	102%	96%	104%	113%	103%	107%
COc1cccc(/C=N/NC(=S)NC2CC3CCC2C3)c1O (stereo not given)	26.8%	93.6%	5.33% (active)	72.4%	42.2%	64.8%	67.8%	67.7%	44.2%	67.6%
Nc1ncnc2[nH]ncc12	5.92% (active)	12.3%	33.3%	71.3%	42.8%	7.63% (active)	15%	-15.9% (active)	1.37% (active)	28.5%
C1CNC(C2=NCCN2)=N1	108%	102%	100%	112%	102%	98.8%	101%	104%	98%	109%
C[C@]12CC[C@@H]3c4ccc(OCC(=O)O)cc4CC[C@H]3[C@@H]1CCC2=O	106%	104%	83.5%	103%	104%	95.7%	99.9%	96.5%	86%	118%
CCOC(=O)C(CCC(C)C)C(=O)OCC	104%	94.4%	94.6%	109%	101%	107%	102%	101%	115%	107%
COC(=O)C(O)c1ccccc1 (stereo not given)	105%	122%	93%	102%	104%	94.6%	104%	94.1%	107%	103%
S=C(Nc1ccccc1)N1CCCCC1	105%	102%	99.5%	111%	96.2%	96.4%	97%	90.5%	96.6%	103%
CCC(=O)Oc1ccc(OC)cc1	105%	105%	90.7%	104%	98.3%	110%	107%	99.8%	105%	112%

SMILES	growth (HCT-15 colon)	growth (HT29 colon)	growth (SNB-75 CNS)	growth (SNB-19 CNS)	growth (U251 CNS)	growth (PC-3 prostate)	growth (SK-MEL-5 melanoma)	growth (UACC-62 melanoma)	growth (LOX IMVI melanoma)	growth (SK-MEL-28 melanoma)
O=c1[nH]c(O)c(/C=C2/C=Nc3ccccc32)[nH]1	81.2%	95.3%	77.4%	104%	103%	83.4%	91.2%	95.7%	96.6%	111%
CCc1ccc(/C(C#N)=C/C=C/c2ccccc2)cc1	38.7%	-5.6% (active)	0.0202% (active)	59.5%	21.3%	19%	9.25% (active)	29.6%	44%	51.8%
COC(=O)/C=C1\Sc2cc(F)ccc2NC1=O	106%	97.8%	86.6%	95%	93.2%	92.2%	104%	88.8%	93.4%	129%
CCC(C#N)(CC)c1ccccc1	90.6%	110%	84.6%	99.5%	109%	102%	98.6%	89.5%	97.9%	108%
C=CC[N+](C)(C)C	98.7%	104%	94.3%	98.7%	101%	97.6%	105%	102%	92.2%	107%
CN(c1ccccc1)c1ncnc2c1ncn2C	102%	102%	92.8%	102%	98.9%	95.8%	102%	96.8%	98.5%	112%
C/C(=N\O)C1(O)CCCCC1	93.6%	110%	91.7%	105%	95.1%	129%	87.9%	59.2%	98.8%	114%
O=c1[nH][nH]c(=O)c2cc([N+](=O)[O-])ccc12	121%	103%	83.4%	108%	101%	104%	101%	112%	94.8%	115%
CCOC(=O)CNN	108%	105%	94.7%	100%	95.7%	99.3%	90.5%	103%	90.6%	115%
Oc1ccccc1O	95.6%	92.1%	89.4%	80.2%	82.7%	87.4%	89.3%	86.8%	85.3%	101%
C=C[Si](OC(C)=O)(OC(C)=O)OC(C)=O	103%	101%	95.5%	109%	100%	91.6%	104%	116%	98.4%	104%
CC(=O)Cc1ccc(-c2ccccc2)cc1	103%	111%	98.5%	101%	98.3%	97.1%	98.7%	87.5%	100%	114%
COc1cc2nn(-c3ccccc3N)nc2cc1OC	102%	103%	72.6%	99.9%	91.7%	97.8%	98.4%	103%	94.7%	109%
COCCOCCCl	99.3%	105%	95.9%	103%	105%	84.5%	92.1%	104%	98.5%	114%
Cc1ccc(O)c(C(=O)c2ccccc2)c1	104%	104%	96.6%	92.2%	105%	101%	105%	96.6%	99.3%	110%
